Results filed as inconclusive are left out. The source made the active and inactive calls. Unless noted, the call rests on the fitted dose curve; in most records, active means well fitted curve in either direction with a large enough effect (not every such curve was filed as active); inconclusive means small, poorly fitted or top-dose-only effect, or another doubt; inactive means flat fitted curve, though single readings scatter.
Assays:
[1] = NFAT Signaling Pathway (AID 444); conditions: Jurkat NFAT-bla M1, carbachol, beta-lactamase ratio, 5 h;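 further: carbachol stimulus at about its EC50 of 1 µM final; on the % scale 0 is the no-effect control and ±100 the full control effect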
Procedure, shortened: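 Read-out: CCF4 FRET ratio (460 nm/530 nm) after 1 h RT dye loading, used for %activity and AC50 from titration series. Cells: Jurkat NFAT-β-lactamase/M1 line, treated with compound plus 1 uM carbachol for 5 h, 37 °C.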

[2] = Stat Signaling Pathway (AID 446); conditions: ME-180 (cervical carcinoma) SIE beta-lactamase reporter, IL-6 stimulated, 5 h;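 further: ME-180 cervical cancer cells given 40 pM IL-6 alongside compound; SIE-controlled beta-lactamase reporter measured as 460/530 nm FRET emission ratio; on the % scale 0 is the no-effect control and ±100 the full control effect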
Procedure, shortened: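 Normalization used AC90 stimulation (300 pM IL-6) and AC90 inhibition (125 nM pan-JAK inhibitor at 40 pM IL-6). The underlying signal is SIE-driven beta-lactamase in ME-180 cells after 5 h IL-6 exposure with compound.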

[3] = biological target: Glucocorticoid receptor (Homo sapiens) (UniProt P04150); test: GR-GFP Redistribution (AID 450;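 active means compounds whose dose series gives a full or clear partial fitted curve of increased nuclear translocation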; further: potency means the concentration at half of the fitted maximal effect)
[4] = biological target: Mitogen-activated protein kinase 10 (Mus musculus) (UniProt Q61831); test: JNK3 AlphaScreen Assay (AID 530);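 further: kinase came from lysate of stimulated human HepG2 cells; signal reports phosphorylation of biotinylated GST-cJun 1-79 at Ser73 with 10 µM ATP; on the % scale 0 is the no-effect control and ±100 the full control effect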
Procedure, shortened: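 Kinase buffer: 20 mM Tris-HCl pH 7.6, 10 mM MgCl2, 1 mM DTT, 0.1 mM Na3VO4, 0.01% Tween-20; ATP 10 uM. Substrate biotin-GST-cJun(1-79), enzyme from activated HepG2 lysates. Detection by Ser73 phospho-antibody AlphaScreen.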

[5] = biological target: 3',5'-cyclic-AMP phosphodiesterase 4B (Homo sapiens) (UniProt Q07343); test: qHTS Assay for Inhibitors of PDE-IV (AID 607; active means well fitted activation curve with a large enough effect in the main read-out, with a control signal flat, not every such curve was filed as active; further: % of control where 0% means no effect)
Procedure, shortened: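 HEK293 ACTOne cells with CNG channel (1000/well), endogenous PDE4; membrane potential dye, compounds up to 22.9 uM final. Fluorescence Ex 535/Em 590; RO 20-1724 (100 uM final) as reference.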

[6] = biological target: Cytochrome P450 2D6 (Homo sapiens) (UniProt P10635); test: qHTS Assay for Inhibitors and Substrates of Cytochrome P450 2D6 (AID 891; active means well fitted curve in the direction sought with a large enough effect; an effect the other way counts as inactive or inconclusive; further: nearly all actives have a fitted effect of over 60% in size;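 on activity change, negative = inhibition: luciferin methyl ether substrate demethylated by CYP2D6 with NADPH regeneration; on the % scale 0 is the no-effect control and ±100 the full control effect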)
Procedure, shortened: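 Luminescent read-out of luciferin formed by 5 nM human CYP2D6 demethylating 30 uM Luciferin-ME EGE (Km level) over 60 min at room temperature after NADPH regeneration addition. Data normalized to full inhibition by 1.43 uM quinidine.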

[7] = biological target: DNA dC->dU-editing enzyme APOBEC-3G (Homo sapiens) (UniProt Q9HC16); test: qHTS for inhibitors of Vif-A3G interactions: Validation (AID 588379; active means well fitted curve in the direction sought with a large enough effect; an effect the other way counts as inactive or inconclusive; further: 0% is about no effect)
Procedure, shortened: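 Yellow fluorescence (Ex 488, Em 500-530) of Vif-coexpressing HeLa A3G-eYFP cells, scanned by Acumen cytometer, reports blocked A3G degradation. Cells plated at 700/well overnight at 37 deg C before compound addition, then a further overnight compound incubation at 37 deg C.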

[8] = at 17.2 µM (top of the series) unless noted

Cytochrome P450 2D6 (Homo sapiens), sequence (P10635 whole entry, looked up): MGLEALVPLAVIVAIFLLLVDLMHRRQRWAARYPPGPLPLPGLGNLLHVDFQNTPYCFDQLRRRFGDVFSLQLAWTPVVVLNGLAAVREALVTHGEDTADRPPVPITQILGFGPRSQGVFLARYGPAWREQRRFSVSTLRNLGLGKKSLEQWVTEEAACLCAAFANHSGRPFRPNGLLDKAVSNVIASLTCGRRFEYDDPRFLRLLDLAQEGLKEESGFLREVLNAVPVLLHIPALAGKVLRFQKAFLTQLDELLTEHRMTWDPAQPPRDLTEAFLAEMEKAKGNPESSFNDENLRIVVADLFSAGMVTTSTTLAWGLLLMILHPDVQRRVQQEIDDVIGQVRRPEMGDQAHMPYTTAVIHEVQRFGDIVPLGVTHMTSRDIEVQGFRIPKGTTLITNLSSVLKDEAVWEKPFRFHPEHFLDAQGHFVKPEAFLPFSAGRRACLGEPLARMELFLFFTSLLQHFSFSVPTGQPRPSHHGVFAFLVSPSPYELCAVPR
Glucocorticoid receptor (Homo sapiens), sequence (P04150 whole entry, looked up): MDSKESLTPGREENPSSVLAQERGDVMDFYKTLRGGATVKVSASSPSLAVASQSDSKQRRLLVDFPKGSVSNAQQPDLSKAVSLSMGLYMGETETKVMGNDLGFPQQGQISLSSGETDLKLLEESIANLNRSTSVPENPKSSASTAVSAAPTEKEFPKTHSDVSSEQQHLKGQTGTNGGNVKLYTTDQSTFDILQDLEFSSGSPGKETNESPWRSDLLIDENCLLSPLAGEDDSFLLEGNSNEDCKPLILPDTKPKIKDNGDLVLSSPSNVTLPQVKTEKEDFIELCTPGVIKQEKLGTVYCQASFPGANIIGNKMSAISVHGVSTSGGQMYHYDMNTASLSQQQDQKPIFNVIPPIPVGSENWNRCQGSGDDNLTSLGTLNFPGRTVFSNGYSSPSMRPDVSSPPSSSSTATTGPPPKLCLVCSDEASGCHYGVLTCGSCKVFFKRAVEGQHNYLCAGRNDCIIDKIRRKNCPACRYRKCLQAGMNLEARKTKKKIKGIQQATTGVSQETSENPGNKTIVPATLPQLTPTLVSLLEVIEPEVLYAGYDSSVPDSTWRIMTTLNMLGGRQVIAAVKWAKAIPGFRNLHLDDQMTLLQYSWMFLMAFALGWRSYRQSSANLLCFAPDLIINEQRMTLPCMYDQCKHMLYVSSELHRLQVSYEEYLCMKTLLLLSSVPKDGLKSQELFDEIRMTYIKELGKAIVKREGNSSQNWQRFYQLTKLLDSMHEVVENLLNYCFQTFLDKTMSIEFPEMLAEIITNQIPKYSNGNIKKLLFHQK
3',5'-cyclic-AMP phosphodiesterase 4B (Homo sapiens), sequence (Q07343 whole entry, looked up): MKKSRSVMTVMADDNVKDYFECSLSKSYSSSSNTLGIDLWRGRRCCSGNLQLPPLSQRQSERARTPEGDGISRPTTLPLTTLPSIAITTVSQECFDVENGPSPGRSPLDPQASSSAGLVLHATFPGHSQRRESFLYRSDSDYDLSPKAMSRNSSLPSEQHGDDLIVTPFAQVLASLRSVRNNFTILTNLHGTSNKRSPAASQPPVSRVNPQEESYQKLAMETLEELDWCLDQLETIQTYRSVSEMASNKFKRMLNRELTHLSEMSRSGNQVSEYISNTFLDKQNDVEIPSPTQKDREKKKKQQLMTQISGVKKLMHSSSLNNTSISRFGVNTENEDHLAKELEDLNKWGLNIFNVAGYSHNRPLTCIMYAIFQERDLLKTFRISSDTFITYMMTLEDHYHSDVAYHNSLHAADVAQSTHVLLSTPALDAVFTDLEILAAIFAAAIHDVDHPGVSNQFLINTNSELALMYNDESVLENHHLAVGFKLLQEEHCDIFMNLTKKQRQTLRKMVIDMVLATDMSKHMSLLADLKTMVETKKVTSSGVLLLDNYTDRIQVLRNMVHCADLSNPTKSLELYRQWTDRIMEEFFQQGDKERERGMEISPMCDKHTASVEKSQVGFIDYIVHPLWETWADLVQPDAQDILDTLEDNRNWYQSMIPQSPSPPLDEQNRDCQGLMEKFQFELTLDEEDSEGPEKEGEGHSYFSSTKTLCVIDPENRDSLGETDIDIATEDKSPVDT
DNA dC->dU-editing enzyme APOBEC-3G (Homo sapiens), sequence (Q9HC16 whole entry, looked up): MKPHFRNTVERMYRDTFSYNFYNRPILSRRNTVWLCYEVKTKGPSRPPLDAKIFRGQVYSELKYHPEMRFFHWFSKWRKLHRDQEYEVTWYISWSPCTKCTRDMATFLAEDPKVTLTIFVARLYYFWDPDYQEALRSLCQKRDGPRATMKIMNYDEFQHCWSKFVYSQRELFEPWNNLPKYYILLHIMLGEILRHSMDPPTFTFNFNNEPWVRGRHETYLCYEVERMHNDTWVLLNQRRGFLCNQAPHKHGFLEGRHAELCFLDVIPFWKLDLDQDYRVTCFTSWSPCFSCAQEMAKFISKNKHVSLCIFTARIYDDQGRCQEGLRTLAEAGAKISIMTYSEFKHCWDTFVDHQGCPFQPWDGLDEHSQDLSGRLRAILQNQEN

CCCSc1nnc(NC(=O)Nc2ccccc2)s1
inactive: activity change, negative = inhibition [1, 8] -25.9% | activity, negative = inhibition [2, 8] -19.6% | Potency [3] > 20.6 µM

NC(=O)CSc1nnc2n(-c3ccccc3)c(=O)c3c4c(sc3n12)CCCCC4
inactive: activity change, negative = inhibition [1, 8] -30% | activity, negative = inhibition [2, 8] 9.67%

COc1cc2c(c(OC)c1OC)-c1ccc(OC)c(=O)cc1[C@H](NC(C)=O)CC2
inactive: activity change, negative = inhibition ([1]; at 17.2 µM (top of the series)) -4.77% | activity change, negative = inhibition ([1]; at 38 µM (top of the series)) 3.11% | activity, negative = inhibition ([2]; at 17.2 µM (top of the series)) 4.59% | activity, negative = inhibition ([2]; at 38 µM (top of the series)) -18.3% | Potency [4] | Potency [5] | Potency [6] | outcome [6] | outcome [7]

COC(=O)c1ccc(-c2sc3nc(N4CCOCC4)c4c(c3c2N)CCCC4)o1
inactive: activity change, negative = inhibition [1, 8] -5.04% | activity, negative = inhibition [2, 8] -5.83% | Potency [3] > 20.6 µM

Cc1cccc(Nc2ncnc3ccccc23)c1
inactive: activity change, negative = inhibition [1, 8] -1.27% | activity, negative = inhibition [2, 8] -0.134% | Potency [3] > 20.6 µM
